Source: PubChem (The Scripps Research Institute Molecular Screening Center)
Rows were chosen to be rich in hits. Some 3.4% of all compounds tested hit in one or more screens of this group.
TEAD-YAP block: TEAD-YAP interaction inhibition; HEK-TIYL cells, TEAD-Gal4/YAP UAS-luciferase luminescence; inhibition, % at 9.12 µM; actives 1.4% (n = 640,000); AID 1259422; in the data active = inhibition above about 32%;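 also: 0% = median of test compound wells and 100% = reference inhibitor wells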
GPR151 activ: activates the human receptor GPR151. Q8TDV0. PathHunter beta-arrestin GPR151 cells, luminescence. activation, % at 11.2 µM. actives 1% (n = 650,000); in the data active = activation above about 4.9%;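 also: 0% = median of compound wells and 100% = cells with positive control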
Target sequence (Q8TDV0 whole entry, looked up): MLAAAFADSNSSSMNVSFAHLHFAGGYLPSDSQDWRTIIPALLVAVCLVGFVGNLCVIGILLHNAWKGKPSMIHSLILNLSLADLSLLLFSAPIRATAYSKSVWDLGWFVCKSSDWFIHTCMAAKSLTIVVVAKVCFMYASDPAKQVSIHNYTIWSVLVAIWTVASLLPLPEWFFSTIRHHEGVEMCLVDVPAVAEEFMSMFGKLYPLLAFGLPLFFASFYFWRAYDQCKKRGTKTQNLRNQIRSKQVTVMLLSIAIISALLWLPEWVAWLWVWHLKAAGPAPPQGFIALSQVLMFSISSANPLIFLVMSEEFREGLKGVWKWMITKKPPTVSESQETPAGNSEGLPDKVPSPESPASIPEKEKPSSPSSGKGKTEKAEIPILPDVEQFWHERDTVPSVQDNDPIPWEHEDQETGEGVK
FBW7 act: human FBW7 E3 ligase activation, primary screen; Q969H0; AlphaScreen FBW7–phospho-cyclin E peptide binding, activator screen; normalized activity (activation), % at 26.1 µM; actives 0.13% (n = 650,000); AID 1259310; in the data active = normalized activity above about 1.9%;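 also: purified mutant Fbw7 with reduced substrate affinity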
MITF primary: human MITF inhibition, primary screen | O75030 | AlphaScreen MITF homodimerization, bead proximity signal | inhibition, % at 2.6 µM | actives 0.91% (n = 650,000); in the data active = inhibition above about 50%;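 also: 0% = vehicle wells with protein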
GPR151 conf act: human GPR151 activation, confirmation screen. shares compounds with GPR151 activ. GPR151 PathHunter beta-arrestin cells, luminescence, 90 min; % of EA-reagent control over plate median. activation, % at 11.2 µM. 6,700 tested, under 10 active. AID 1508609;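 active = mean percent activation across replicates above the confirmation screen cutoff of 4.91%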
GPR119 ag: activates human GPR119 in a GPR151 counter-screen; activation, % at 11.2 µM; shares compounds with GPR151 activ; actives 0.3% (n = 6,700); GPR119 PathHunter beta-arrestin cells, luminescence, 90 min; 0 = compound-well median, 100 = enzyme-acceptor control;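 active = mean percent activation in the counterscreen above 29.09%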;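 also: counterscreen on off-target GPR119 to flag nonselective hits from the GPR151 activator screen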
* marks the source's active call; other numbers are inactive results; · = no result shown.

SMILES	TEAD-YAP block	GPR151 activ	FBW7 act	MITF primary	GPR151 conf act	GPR119 ag
CC(C)SC(=N)N	·	1	0	-2	·	·
CC1(C)OC(=O)N(CCOC23CC4CC(CC(C4)C2)C3)C1(C)O (stereo not given)	5	0	0	6	·	·
Cc1ccc2cc3c(nc2n1)CCN(CC(O)COc1ccccc1)C3 (stereo not given)	1	0	0	-1	·	·
CN(Cc1c(C(=O)N2CCCC2)nc2sccn12)CC(O)c1ccccc1 (stereo not given)	10	5.8*	0	7	1	4
CC(=O)NCC1Cc2cccc(-c3ccc(S(C)(=O)=O)cc3)c2O1 (stereo not given)	6	7.3*	0	8	0	12
CCC(NC(=O)c1ccccc1NC(=O)C(C)(C)C)C(=O)OC (stereo not given)	9	2	0	7	·	·
CCNC(=O)C(=O)NCC1CCCN1S(=O)(=O)c1ccc(C)cc1 (stereo not given)	-2	6.2*	0	-1	-1	-3
CC1CN(c2ccc(Br)cc2)c2nc3c(c(=O)n(CC(N)=O)c(=O)n3C)n2C1 (stereo not given)	-7	10*	0	0	-2	-19
O=C(Nc1cc(-c2nc3ncccc3o2)ccc1Cl)c1ccc(Br)o1	1	1	0	14	·	·
N#C/C(=C/c1cccc([N+](=O)[O-])c1)C(=O)Nc1ccc(O)cc1	-8	-1	1	1	·	·
O=S(c1cc(Cl)cc(Cl)c1O)c1cc(Cl)cc(Cl)c1O	-6	6.9*	0	7	1	4
Cc1ccc2[nH]c(C)c(CCNS(=O)(=O)c3cc([N+](=O)[O-])ccc3C)c2c1	3	0	0	4	·	·
O=C(Nc1c2c(nn1-c1ccc([N+](=O)[O-])cc1)CS(=O)(=O)C2)c1cc2ccccc2oc1=O	3	1	0	-5	·	·
CC(C)CCNC(=O)c1noc2c1COc1ccccc1-2	-72	6.6*	0	3	-1	-18
COc1cc(NC(=O)c2c(C)cc3ccccn23)cc(OC)c1OC	0	7.3*	0	18	0	-2
COc1ccc2c(CC(=O)OCc3c(C)noc3C)coc2c1	9	5.1*	0	0	-2	-10
CCCNC(=O)C1CCN(C(=O)N2CC(C)Oc3ccc(Cl)cc32)CC1 (stereo not given)	6	11*	0	-3	0	-4
CC1CCN(S(=O)(=O)c2ccc(NC(=O)CSc3nc4ccccc4o3)cc2)CC1	11	16*	0	4	2	27
O=[N+]([O-])c1ccc(N2CCCC2)c(/C=N/O)c1	9	2	0	12	·	·
C[N+](C)(CCCC(=O)c1ccc(C(=O)CCC[N+](C)(C)Cc2ccccc2Cl)cc1)Cc1ccccc1Cl	3	5.8*	0	-13	1	17
O=C(c1ccc([N+](=O)[O-])cc1)N1CCSC1c1ccc([N+](=O)[O-])cc1 (stereo not given)	-3	2	0	12	·	·
Cc1nc2c(-c3ccccc3)c(C)nn2c(C)c1CCC(=O)Nc1ccccn1	-1	5.0*	0	1	0	3
CCN1CCN(Cc2ccc(OCc3ccccc3)c(OC)c2)CC1	-5	0	0	-1	·	·
CCCOc1ccc(C(=O)NC(=S)Nc2cccc(C)n2)cc1	-50	0	0	6	·	·
CC(=O)N(C)c1ccc(NC(=O)c2ccco2)cc1	-27	5.3*	0	8	-1	-6
SMILES	TEAD-YAP block	GPR151 activ	FBW7 act	MITF primary	GPR151 conf act	GPR119 ag
COc1ccc(C(=O)Nc2ccc(-c3nc4ccccc4[nH]3)cc2)cc1OC	3	1	0	-6	·	·
CCOc1ccccc1C(=O)Nc1nnc(SCC(=O)N2CCc3ccccc32)s1	3	1	0	4	·	·
COc1cccc(CN2CCN(C(=O)CCC3(C)CCC(=O)N3)CC2=O)c1 (stereo not given)	0	7.8*	0	-4	0	19
O=C1N[C@H](Cc2ccccc2)C(=O)N2CCN(C(=O)OCc3ccccc3)C[C@H]12	1	-1	0	-5	·	·
O=C(Nc1cccc(Br)c1)C1CCN(C(=O)c2ccc([N+](=O)[O-])cc2)CC1	-10	0	1	11	·	·
NS(=O)(=O)c1ccc(NC(=S)NCc2ccc3c(c2)OCO3)cc1	-2	9.1*	0	-12	0	2
